Consider 45 compounds from paper PMC4552634, “A New Set of Chemical Starting Points with Plasmodium falciparum Transmission-Blocking Potential for Antimalarial Drug Discovery” (PLoS ONE, 2015).

Hit rate of the full screen: of about 13,000 compounds, about 3,200 (25%) showed an effect of 50% or more. Some of the results follow.

The assay concerns P. falciparum stage V gametocytes. More on the design: BacTiter-Glo ATP luminescence viability of purified stage V gametocytes in 384-well plates, per cent inhibition versus DMSO. Particulars: 48 h, 5 µM; inhibitor.
What is called % Inhibition is the change of the read-out against control, counted positive when it falls. In the case of `COc1ccc(C(=O)Nc2nonc2-c2ccc(OC)c(OC)c2)cc1Cl` [TCMDC-125400], the “% Inhibition” value is 30.18%. As for `COc1ccc2nccc([C@@H](O)CNCCCN(C)CCOc3cc(F)cc(F)c3)c2c1` [TCMDC-141051], the figure is 75.1%; as for `CN(CCN)Cc1cccc(-c2cccc(-c3nc4ccc(C(F)(F)F)cc4[nH]3)c2)c1` [TCMDC-132818], 68%; as for `OC(CN(Cc1ccccc1)Cc1ccccc1)Cn1c2ccc(Cl)cc2c2cc(Cl)ccc21` (stereo not drawn) [TCMDC-125720], 14.45%.

For the compound `CC[C@H](NC(=O)c1c(CN2CCC(N3CCCCC3)CC2)c(-c2ccccc2)nc2c(Cl)c(O)ccc12)c1ccccc1` [TCMDC-140367], the “% Inhibition” value is listed as 17.06%. Regarding `O=C(CCc1c[nH]cn1)Nc1cccc(-c2ccc(-c3nc4ccccc4[nH]3)s2)c1` [TCMDC-132152], the “% Inhibition” value came to -14.42%. To `COc1ccc2nc3ccccc3c(NCCN3CCN(C)CC3)c2c1` [TCMDC-138017] belongs 69.17%. As for `CCCc1ccc(Cc2cnc3nc(N)nc(N)c3c2C)cc1` [TCMDC-138046], the figure is 5.48%. To `O=C(NCC(CCCN1CCC(c2c[nH]c3ccccc23)CC1)c1ccccc1)Nc1ccc(Cl)c(Cl)c1` (stereo not drawn) [TCMDC-139507] belongs -18.56%; to `OCC(c1ccccc1)n1c(COc2ccc(Cl)cc2)nc2c(OCCCN3CCCCC3)cccc21` (stereo not drawn) [TCMDC-138596], 103.2%; to `CCN(CC)CCOc1ccc(C(O)(C#CC(O)(c2ccc(C)cc2)c2ccc(OCCN(CC)CC)cc2)c2ccc(C)cc2)cc1` (stereo not drawn) [TCMDC-137198], 113%.

Regarding `COc1ccccc1CN1CCC(NC(=O)c2ccc(-c3cccc(C(F)(F)F)c3)s2)CC1` [TCMDC-134355], the “% Inhibition” value is given as 4.957%. To `CC(C)=C(C(=O)OCc1ccccc1)N1C(=O)[C@@H](NC(c2ccccc2)(c2ccccc2)c2ccccc2)[C@H]1[S+]([O-])CC(=O)OC(C)(C)C` (stereo partly drawn) [TCMDC-139078] belongs -23.33%; to `Cc1[nH]c2c(C)cccc2c1C1CCN(CCC2CCN(C(=O)/C=C/c3ccc(Cl)c(Cl)c3)CC2)CC1` [TCMDC-139803], 38.01%; to `CC(C)(C)C1CC(=O)CC2C(=O)N(C3CCCCC3)C(=O)C21` (stereo not drawn) [TCMDC-139129], -1.455%. As for `C=CCOC(=O)N1CCC(CNCc2cccc(-c3cccc(-c4nc5ccccc5[nH]4)c3)c2)C1.O=C(O)C(F)(F)F` (stereo not drawn) [TCMDC-133046], the figure is -7.738%; as for `CCOC(=O)N1CCN(CCCNc2c3ccccc3nc3ccccc23)CC1.Cl` [TCMDC-137544], 15.5%; as for `CCc1ccc(C2CCN(CCCCNC(=O)c3ccc(NC(=O)c4ccc(Cl)cc4)cc3)CC2)c(OC)c1` [TCMDC-138377], -11.09%.

In the case of `Cc1nc2ccccc2n1C1CC2CCC(C1)N2Cc1nccn1-c1ccccc1` (stereo not drawn) [TCMDC-134167], the “% Inhibition” value is -3.664%. For `COc1ccc(CNC2CCN(C)CC2)cc1-c1ccc(S(=O)(=O)NC2CCC2)s1` [TCMDC-132254], the “% Inhibition” value stood at 75.62%. To `Oc1ccc(CCNc2nc(NCCCOc3ccccc3-c3cccnc3)nc(N3CCNCC3)n2)cc1` [TCMDC-134137] belongs 19.58%; to `Fc1ccc(CNc2nc(-c3ccc(F)c(C(F)(F)F)c3)n(-c3cccc(C(F)(F)F)c3)n2)cc1` [TCMDC-133543], -1.205%; to `CN(C)CCNC(=O)N1CCCN(c2ncnc3cc(-c4ccccc4)sc23)CC1` [TCMDC-134389], -9.14%.

Regarding `CN(C)CCCOc1c(C(C)(C)C)cc(-c2cc(C(C)(C)C)c(OCCCN(C)C)c(C(C)(C)C)c2)cc1C(C)(C)C` [TCMDC-131822], the “% Inhibition” value turned out to be 59.94%.

For `O=C(NCCCCN1CCC(c2ccc3c(c2OCCO)CCCC3)CC1)c1ccc(-c2ccc(C(F)(F)F)cc2)cc1` [TCMDC-138714], the “% Inhibition” value was 98.87%. To `Cc1cccc2nc(-c3ccc(-c4ccc(NC(=O)CN5CCN(C)CC5)cc4)s3)[nH]c12` [TCMDC-136987] belongs -6.57%; to `CC(=O)Oc1c(C2CCN(CCCCNC(=O)c3ccc(-c4ccc(C#N)cc4)cc3)CC2)ccc2c1CCCC2` [TCMDC-138650], -28.73%. As to `COc1ccc(C=C2SC(=N)N(c3ccccc3OC)C2=O)cc1` [TCMDC-124486], the “% Inhibition” value amounted to 37.63%. To `Cc1cc(CNCC2CCC(CNCCCc3ccccc3)CC2)ccc1O` (stereo not drawn) [TCMDC-140409] belongs 40.71%; to `Cc1nc2nc(N)nc(N)c2c(C)c1Cc1ccc(Cl)cc1` [TCMDC-137659], 18.29%. As for `O=C(/C=C/c1ccc(Cl)c(Cl)c1)NCCCCCN1CCC(NC(=O)c2ccc(F)c(F)c2)CC1` [TCMDC-135838], the figure is -28.53%; as for `Cc1ccc(NC(=O)c2cn(-c3ccccc3)nc2-c2ccc(F)cc2)cc1[N+](=O)[O-]` [TCMDC-125590], -12.22%; as for `O=C(c1cccc(-c2ccc(-c3nc4cc(C(F)(F)F)ccc4[nH]3)cc2)c1)N1CCCCC1CN1CCC(O)C1` (stereo not drawn) [TCMDC-132345], -7.323%. To `Cc1nc2nc(N)nc(N)c2c(C)c1Cc1c(Cl)cccc1Cl` [TCMDC-137638] belongs 65.23%. On to `C=CCC1OC(=O)c2cc(OC)cc(OC)c21` (stereo not drawn) [TCMDC-138677], for which the “% Inhibition” value is given as 106%. As for `COc1ccc(CCN(C)CCOc2ccc(NC(=O)c3cccc4c(=O)c5cc(SC)ccc5[nH]c34)cc2)cc1OC` [TCMDC-131958], the figure is 53.19%; as for `CN(C)c1cc2c(Nc3ccc4nc(Cc5ccccc5)[nH]c4c3)ncnc2cn1` [TCMDC-137304], -2.875%.

In the case of `CCOc1c(Br)cc(C)cc1CNCCCNc1nc2ccccc2[nH]1` [TCMDC-140090], the “% Inhibition” value is recorded as 7.25%. To `CCCNC(=O)c1cncc(-c2ccc(CNC3Cc4ccccc4C3)cc2)c1` [TCMDC-134242] belongs -9.717%; to `CN(C(=O)/C=C/c1cc(C(F)(F)F)ccc1F)C1CCN(CCCCCNC(=O)/C=C/c2ccc(Cl)c(Cl)c2)C1` (stereo not drawn) [TCMDC-139997], 27.91%. To `Nc1cc2c(C3CCN(CC4CCN(C(=O)/C=C/c5ccc(Cl)c(Cl)c5)CC4)CC3)c[nH]c2cn1` [TCMDC-140133] belongs 101.5%; to `NCC(=O)Nc1cccc(Nc2nccc(-c3c(-c4cccc(NC(=O)c5ccccc5)c4)nn4ccccc34)n2)c1` [TCMDC-135671], -11.23%.

Consider `O=C(NCCCCN1CCC(c2ccc3c(c2OCCO)CCCC3)CC1)c1sc(-c2ccc(C(F)(F)F)cc2)nc1CO` [TCMDC-138776], for which the “% Inhibition” value is on record as 39.12%. To `COCC(=O)N(Cc1ccccc1-c1ccc(CNCCc2ccccc2)cc1)C1CCN(Cc2ccccc2)CC1` [TCMDC-140534] belongs 105.6%; to `COc1cc(NC(=O)Nc2ccnc3ccccc23)cc(OC)c1` [TCMDC-139446], 84.12%.
